Screening results as filed in PubChem.
Rows were chosen to be rich in hits. Some 4.1% of all compounds tested hit in one or more screens of this group.
EBV LMP1 NFkB: EBV LMP1-driven NF-kappaB luciferase reporter inhibitors, primary screen, cell-based, luminescence, single point | LMP1-induced NF-kappaB luciferase reporter cells | inhibition, % at 12.5 µM | 0.69% of 350,000 active; in the data active = inhibition above about 41%
Shn3 inh set2: reduction of Shn3 3'UTR firefly luciferase signal, primary screen, Schnurri-3 inhibitor project, cell-based, Clone20 osteoblasts, set 2; inhibition, % at 12.5 µM; Clone20 osteoblast Shn3 3'UTR firefly luciferase, 24 h; 0.52% of 360,000 active; AID 588674, 2011;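 active = mean inhibition of at least 75% with every replicate also reaching 75%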
TROY signal inh: inhibitors of TROY-driven NF-kB signaling, primary screen, Q293 LMP1-TROYcd cells, NF-kB luciferase, uHTS; Q293 LMP1-TROYcd NF-kB luciferase reporter, 4 h; inhibition, % at 10 µM; 0.98% of 360,000 active;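 active = compounds whose plate-normalised and pattern-corrected inhibition of the luciferase reporter signal at the single screening dose is 50% or more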
MITF TRPM1 inh: inhibitors of MITF-dependent TRPM1 promoter reporter, primary screen, cell-based, SK-MEL-5, single point, luciferase; SK-MEL-5 TRPM1 promoter luciferase, 24 h; inhibition, % at 12.5 µM; 0.83% of 330,000 active;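 active = mean inhibition across replicates of 60% or more, whatever share of single replicates reaches that level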
Peg3 prom inh: Peg3 promoter-driven luciferase inhibitors, primary screen, cell-based, HeLa, luciferase luminescence. 1.7% of 360,000 active. HeLa PEG-Prom luciferase reporter, overnight. inhibition, % at 20 µM. AID 588405, 2011;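 active = inhibition of at least 50% at 20 µM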
TWEAK-Fn14 inh: inhibitors of TWEAK-Fn14 signaling, primary screen, luciferase reporter cells, uHTS | TWEAK-stimulated Fn14 reporter cells, luciferase luminescence, 8 h | inhibition, % at 10 µM | 2% of 360,000 active | AID 1159606, 2016; in the data active = inhibition above about 50%
Each line names hits and unclear results; the compound was inactive in the other large screens; ! = a repeat was not active.

CCc1ccc(-n2cccc2/C=C2/C(=N)N3C(=NC2=O)SN=C3S(C)(=O)=O)cc1	TROY signal inh 59.1
CCOc1ccc(CCn2c(-c3ccco3)nc3ccccc3c2=O)cc1OCC	Peg3 prom inh 54
CCc1ccc(/C=C/C(=O)C2C(=O)c3ccccc3C2=O)cc1	EBV LMP1 NFkB 51
Cc1cc(C)n(-c2cc(-n3nc(C)cc3C)ncn2)n1	Shn3 inh set2 96
COc1ccc(Cl)cc1S(=O)(=O)N1CCC(C(=O)NCCC2=CCCCC2)CC1	none
NS(=O)(=O)c1ccc(NC(=S)N2CCC(Cc3ccccc3)CC2)cc1	none
CCCCCCCCNS(=O)(=O)CCNCc1ccccc1	none
COc1cc(OC)cc(-n2nnnc2SCC(=O)NCc2ccc3c(c2)OCO3)c1	none
CC(C)(C)c1cc(CN2CCN(CCO)CC2)cc(C(C)(C)C)c1O	none
Cc1ccc(C2CC(c3cccs3)=NN2C(=O)CCl)cc1 (centres undefined)	TWEAK-Fn14 inh 65
O=C(N/N=C/c1cc(Br)cc(Cl)c1O)c1ccc2c(c1)OCO2	Peg3 prom inh 55
CCOc1ccccc1Nc1nnc(SCC(=O)NC2CC2)s1	none
CC(Oc1ccc(Cl)cc1Cl)C(=O)N(Cc1ccco1)C1CCS(=O)(=O)C1 (centres undefined)	TWEAK-Fn14 inh 83 (no result: TROY signal inh)
O=C(CSc1nccc(=O)[nH]1)Nc1cccc2ccccc12	TWEAK-Fn14 inh 50
O=C(c1ccc(Cl)cc1)N1CCN(CCOc2ccccc2)CC1	EBV LMP1 NFkB 47
CCC1CCCCN1C(=O)CCCOc1ccccc1 (centres undefined)	TROY signal inh 50, TWEAK-Fn14 inh 50
CNC(=S)N1N=C(c2cccs2)CC1c1ccc(F)cc1 (centres undefined)	EBV LMP1 NFkB 50
CCCCn1c(N)c(N(CCOC)C(=O)c2c(C)noc2C)c(=O)[nH]c1=O	none
CSc1ccccc1NC(=O)CN(C1CCCCC1)S(C)(=O)=O	none
CC(=O)Oc1cc(O)c2c(=O)c(OC(C)=O)c(-c3ccc(OC(C)=O)c(OC(C)=O)c3)oc2c1	TWEAK-Fn14 inh 67.9
CCCCn1c(N)c(N(CC(C)C)C(=O)c2oc3c(Cl)cccc3c2C)c(=O)[nH]c1=O	none
COc1cc(/C=N/N(C)S(=O)(=O)c2ccc(C)cc2)cc([N+](=O)[O-])c1O	none
CC(=O)/C=C(/C)NC(Cc1c[nH]c2ccccc12)C(=O)O (centres undefined)	TROY signal inh 51!
CC(=O)N[C@@H](C)c1nc2ccccc2n1CCCN1CCN(c2nc(-c3ccc(C)cc3)cs2)CC1	none
COc1ccc(CCNc2ncnc3c2oc2ccccc23)cc1OC	TROY signal inh 57.3, TWEAK-Fn14 inh 90.9
CCCn1c(C)cc(C(=O)COC(=O)c2ccc[nH]c2=O)c1C	EBV LMP1 NFkB 48, TROY signal inh 72, TWEAK-Fn14 inh 80
OC1CC2CCC(C1)N2CCCN1c2ccccc2Sc2ccc(Cl)cc21 (centres undefined)	MITF TRPM1 inh 91, Peg3 prom inh 105
CCc1nc(N)nc(N)c1-c1ccc(Cl)c(N=[N+]=[N-])c1	Shn3 inh set2 81!
Cc1cc(C)nc(NC(N)=NCCc2c[nH]c3ccccc23)n1	none
Cn1c(=O)c2ccccc2n(Cc2cccc(F)c2)c1=O	none
C=C(CC[C@@H](O)C(C)(C)O)[C@H]1CC[C@]2(C)[C@@H]1CCC1[C@@]3(C)CCC(=O)C(C)(C)C3CC[C@]12C (some centres undefined)	none
CCOc1cc(/C=C/C(=O)c2ccc(C)cc2)ccc1OCC(=O)N(C)C	TWEAK-Fn14 inh 59
Cc1ccc(CS(=O)(=O)c2ccc(C(=O)N3CCN(c4ccccn4)CC3)cc2[N+](=O)[O-])cc1	TWEAK-Fn14 inh 50
Cn1nc(-c2ccc(OCC(=O)Nc3ccccc3)cc2)c2ccccc2c1=O	TWEAK-Fn14 inh 53
OCCN1CCN(CCCN2c3ccccc3Sc3ccc(C(F)(F)F)cc32)CC1	Peg3 prom inh 61
Cn1c(=O)[nH]c(=O)c2c1nc(N1CCCCC1)n2CCSc1nc2ccccc2o1	none (no result: MITF TRPM1 inh)
Cc1ccc(CNC(=O)c2cc(-c3ccccc3C)nn2CC2CC(c3cccnc3)=NO2)cc1 (centres undefined)	Shn3 inh set2 92
COc1cc(OC)cc(C(=O)NNC(=O)CCC(=O)c2cccs2)c1	none
COc1ccc(C)c2sc(=NC(=O)c3ccc(C(C)=O)cc3)n(C)c12	TROY signal inh 51
CNC(=O)NC(=O)C(C)OC(=O)CCCSc1nc2ccccc2s1 (centres undefined)	TWEAK-Fn14 inh 55
C/C(=N\Nc1cc(N2CCOCC2)ncn1)c1ccccc1	none
Cc1cccc(NC(=O)c2cnc3sccn3c2=O)c1	none (no result: MITF TRPM1 inh)
Cc1ccccc1OCc1n(CC(=O)OC2CC(C)CCC2C(C)C)c2ccccc2[n+]1C (centres undefined)	TROY signal inh 64.5, MITF TRPM1 inh 97.4!, Peg3 prom inh 102.0, TWEAK-Fn14 inh 83.2!
CCN(CC)C(=O)C1CCCN(c2ncnc3c2cnn3-c2cccc(C)c2)C1 (centres undefined)	TWEAK-Fn14 inh 50
COc1cc(NC(=O)Nc2nc(C(N)Cc3ccc(C(F)(F)F)cc3)cs2)cc(OC)c1OC (centres undefined)	Peg3 prom inh 92 (no result: EBV LMP1 NFkB, MITF TRPM1 inh)
Cc1nc2ccccc2c(=O)n1/N=C/c1c(O)ccc2ccccc12	none
Cc1cccc(C(O)c2ncc(-c3ccc4ccccc4c3)[nH]2)c1C (centres undefined)	none (no result: EBV LMP1 NFkB, MITF TRPM1 inh)
COc1ccc(/C=C/c2cccc[n+]2C)c(O)c1	none
CCOc1ccc(-c2cc(C(=O)NCCCn3ccnc3)c3ccccc3n2)cc1	none
Cc1ccc(S(=O)(=O)NCC(=O)NCC2CCCCC2)cc1C	none
COc1ccc(S(=O)(=O)Nc2ccccn2)cc1C(=O)Nc1ccccc1	none
CC(CC(=O)Nc1ccc2c(c1)c(=O)n(C)n2Cc1ccc(F)cc1)C(F)(F)F (centres undefined)	none (no result: EBV LMP1 NFkB, MITF TRPM1 inh)
O=C(Nc1ccc(Cl)c(Cl)c1)Nc1ccc(N2CCCC2)c(S(=O)(=O)Nc2ccccc2Cl)c1	Shn3 inh set2 97.7, MITF TRPM1 inh 73.1, Peg3 prom inh 57.6, TWEAK-Fn14 inh 68.3
COCCN(C(=O)c1cc(S(=O)(=O)N2CCCCC2)ccc1Cl)c1c(N)n(CC(C)C)c(=O)[nH]c1=O	none
CCC(C(=O)Nc1ccsc1C(=O)OC)c1ccccc1 (centres undefined)	none
Cc1ccc(C(=O)c2ccccc2C(=O)OCC(=O)Nc2ccc(SC(F)F)cc2)cc1	TWEAK-Fn14 inh 53
Cc1cccc(-c2nc(S(=O)(=O)c3ccccc3)c(N3CCOCC3)o2)c1	none
O=C(CSc1ccc(Cl)cc1)NC1CCCc2ccccc21 (centres undefined)	TROY signal inh 74
Cc1cc(C)c(OCC(=O)Nc2ccc(NC(=O)c3ccco3)cc2)c([N+](=O)[O-])c1	none
COC(=O)c1cc(S(=O)(=O)N2CCN(c3cccc(C)c3C)CC2)c[nH]1	none (no result: MITF TRPM1 inh)
O=C(Nc1cccc(S(=O)(=O)Nc2ccc(Cl)cc2)c1)c1cc2c(s1)CCCC2	TWEAK-Fn14 inh 84
